Composite z-score and z-score data for five compounds are collected here from PubChem BioAssay.

Assay [1] in a line: anti-His antibody binders, primary screen, artefact control for SMM control protein annotation, biochemical, small-molecule microarray, 635 nm fluorescence (AID 1128).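 Also: score merges feature fluorescence with signal-to-noise for each printed compound spot.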 The note with it: anti-His Alexa647 antibody binding, higher = more signal.
Assay [2] concerns Human papillomavirus type 1a E7 protein (residues 1-88). The experiment in a line: HPV1a E7 small-molecule binders, primary screen, biochemical, small-molecule microarray, residues 1-88, 635 nm (AID 1129). The note with it: small-molecule microarray binding, fluorescence 635 nm; higher = more signal.
Assay [3] addresses Focal adhesion kinase 1 (Homo sapiens) (UniProt Q05397). The assay is described as follows: small-molecule microarray binders of FAK, primary screen, biochemical, 635/667 nm fluorescence, BSA, DTT (AID 1130).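 Also: composite of spot emission at 667 nm and signal to noise over triplicate slides.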 The note with it: PTK2 binding, 635 nm fluorescence, higher = more signal.
Assay [4] deals with Fibrinogen (Alexa647-labelled). The assay is described as follows: fibrinogen binders on compound microarrays, profiling panel, artefact control for SMM control-protein annotation, biochemical, small-molecule microarray, 635/667 nm fluorescence (AID 1131).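 Also: z-score merges 667 nm fluorescence with per-spot signal-to-noise over triplicate slides.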 The note with it: fibrinogen-A647 binding fluorescence, higher = more signal.
Assay [5] addresses Follistatin (Homo sapiens) (UniProt P19883). The assay is described as follows: follistatin binders on small-molecule microarrays, primary screen, biochemical, small-molecule microarray, 635/667 nm fluorescence (AID 1132). Particulars: FST binding, 635 nm fluorescence, higher = more signal.
Assay [6] deals with Fibroblast growth factor 2 (Homo sapiens) (UniProt P09038). The assay is described as follows: FGF2 binders on small-molecule microarrays, primary screen, biochemical, small-molecule microarray, 635/667 nm fluorescence (AID 1133). The note with it: small-molecule microarray binding, FGF2, fluorescence 635/667; higher = more signal.
Sequence of Fibroblast growth factor 2 (Homo sapiens) (P09038 whole entry, looked up): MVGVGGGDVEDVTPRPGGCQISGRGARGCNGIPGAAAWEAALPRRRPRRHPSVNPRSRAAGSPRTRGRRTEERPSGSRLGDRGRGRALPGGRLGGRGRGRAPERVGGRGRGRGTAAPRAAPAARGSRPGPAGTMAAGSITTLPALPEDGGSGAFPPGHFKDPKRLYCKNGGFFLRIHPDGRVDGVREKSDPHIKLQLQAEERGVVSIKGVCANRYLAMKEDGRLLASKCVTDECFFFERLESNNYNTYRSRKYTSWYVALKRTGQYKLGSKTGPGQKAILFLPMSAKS
Assay [7] is described as follows: mitochondrial membrane potential change in A549 cells, profiling panel, cell-based, JC-1 fluorescence, basal, 24 h, 100 nL (AID 1138).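 Also: A549 lung adenocarcinoma cells under basal conditions with no added stimulus; test concentration not given here.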 The note with it: higher = more signal.
In a further assay the test system is Lefty1. The assay is described as follows: Lefty1 binders on small-molecule microarrays, primary screen, biochemical, small-molecule microarray, 635/667 nm fluorescence (AID 1139). Particulars: small-molecule microarray binding, fluorescence 635/667; higher = more signal.
Assay [8] relates to wheat germ agglutinin (Triticum aestivum), Alexa647-labelled. The experiment in a line: wheat germ agglutinin binders on compound microarrays, profiling panel, artefact control for SMM control-protein annotation, biochemical, small-molecule microarray, 635/667 nm fluorescence (AID 1140).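 Also: score merges 667 nm feature emission with signal to noise over triplicate slides.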 The note with it: WGA-A647 binding, 635 nm fluorescence, higher = more signal.
For assay [9], the target named is Luciferin 4-monooxygenase (Photinus pyralis) (UniProt P08659). The experiment in a line: firefly luciferase enzyme inhibitors, primary screen, biochemical, luminescence, purified enzyme, 2006 set (AID 1141).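 Also: cell-free assay with purified firefly luciferase at 100 ng per well in PBS; test concentration not given here.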 The note with it: SteadyGlo luminescence, 30 min, higher = more signal, called active from +8 up or from −8 down.
Sequence of Luciferin 4-monooxygenase (Photinus pyralis) (P08659 whole entry, looked up): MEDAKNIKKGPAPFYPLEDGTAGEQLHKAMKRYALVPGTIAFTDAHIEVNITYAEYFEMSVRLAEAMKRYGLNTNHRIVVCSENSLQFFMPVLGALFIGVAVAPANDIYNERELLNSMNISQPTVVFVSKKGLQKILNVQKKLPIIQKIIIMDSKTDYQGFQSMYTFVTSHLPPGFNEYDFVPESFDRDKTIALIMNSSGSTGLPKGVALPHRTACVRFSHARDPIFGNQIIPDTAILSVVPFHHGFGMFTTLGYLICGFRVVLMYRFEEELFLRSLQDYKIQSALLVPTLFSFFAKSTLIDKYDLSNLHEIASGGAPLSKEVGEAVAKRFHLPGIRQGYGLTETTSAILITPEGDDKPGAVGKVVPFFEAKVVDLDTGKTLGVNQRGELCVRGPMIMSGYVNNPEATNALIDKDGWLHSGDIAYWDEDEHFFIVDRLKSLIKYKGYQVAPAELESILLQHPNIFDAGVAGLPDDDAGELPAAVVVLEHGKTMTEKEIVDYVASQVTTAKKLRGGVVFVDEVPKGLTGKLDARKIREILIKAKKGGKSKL
The test system of assay [10] is Wnt5a (protein binding on small-molecule microarray). The assay is described as follows: Wnt5a binders on small-molecule microarray, primary screen, biophysical, 635/667 nm fluorescence (AID 1142).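 Also: fluorescence read at 667 nm with signal to noise per printed feature.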 The note with it: 635 nm fluorescence, higher = more signal.
The nature of assay [11]: cell viability in Huh7 cells, primary screen, cytotoxicity control for HCV replication inhibitor project, CellTiter-Glo luminescence, basal, 48 h (AID 1143).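 Also: Huh7 hepatoma cells carrying a hepatitis C replication reporter with no stimulus; test concentration not given here.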 The note with it: Huh7 HCV replicon, higher = more signal, called active from +8 up or from −8 down. For orientation: ATP-based viability assays read luminescence as a measure of living cells.
Assay [12] in a line: P. aeruginosa biofilm formation inhibitors, primary screen, PAO1 strain, BacTiter-Glo luminescence, LB-PBS (AID 1144). Particulars: 12 h, higher = more signal.
Assay [13] is described as follows: CREB reporter modulators without forskolin, primary screen, cell-based, PC12, CRE-LacZ reporter, unstimulated (AID 1145). The note with it: no forskolin, luminescence, 4.5 h, higher = more signal, called active from +8 up or from −8 down.
Assay [14] in a line: CREB reporter modulators under forskolin, primary screen, cell-based, PC12, CRE-LacZ reporter, forskolin-stimulated (AID 1146).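 Also: PC12 cells with 6xCRE LacZ reporter stimulated by forskolin 10 µM; beta-galactosidase reporter signal reflecting CREB driven transcription.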 Particulars: luminescence, 4.5 h, higher = more signal, called active from +8 up or from −8 down.
Assay [15] concerns the target Streptavidin (Streptomyces avidinii) (UniProt P22629). The experiment in a line: streptavidin binders on small-molecule microarray, primary screen, artefact control for SMM compound annotation, biophysical, 635/667 nm fluorescence (AID 1147).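 Also: signal reflects streptavidin binding to arrayed compounds as a control protein.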 The note with it: streptavidin binding, higher = more signal.
Assay [16] in a line: small-molecule binders of probe aInhba, primary screen, biochemical, small-molecule microarray, 635/667 nm fluorescence (AID 1148).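 Also: score merges 667nm spot fluorescence with signal-to-noise for antibody binding to printed compounds.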 Particulars: higher = more signal.
The target in assay [17] is Torsin-1A (Homo sapiens) (UniProt O14656). The experiment in a line: torsin A binders from cell lysate, primary screen, small-molecule microarray, wild-type, 635/667 nm (AID 1149). Particulars: COS7 hTOR1A-WT lysate, 635 nm fluorescence, higher = more signal.
Sequence of Torsin-1A (Homo sapiens) (O14656 whole entry, looked up): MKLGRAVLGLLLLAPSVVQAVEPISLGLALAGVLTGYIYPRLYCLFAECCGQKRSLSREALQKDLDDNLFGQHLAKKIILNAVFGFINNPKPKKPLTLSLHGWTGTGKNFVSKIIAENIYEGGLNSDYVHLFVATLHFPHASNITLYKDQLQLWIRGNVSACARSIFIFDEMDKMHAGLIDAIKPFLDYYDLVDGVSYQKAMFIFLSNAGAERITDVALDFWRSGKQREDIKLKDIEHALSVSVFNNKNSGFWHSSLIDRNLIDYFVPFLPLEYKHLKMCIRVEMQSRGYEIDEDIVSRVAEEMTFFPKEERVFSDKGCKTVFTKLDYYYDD
The target is the same in assay [18]. The assay is described as follows: small-molecule binders of mutant TOR1A in lysate, primary screen, cell lysate, small-molecule microarray, COS7 lysate, 635/667 nm fluorescence (AID 1150).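 Also: score pools 667 nm emission and signal to noise measuring lysate protein binding.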 The note with it: COS7 hTOR1A mutant lysate, 635 nm fluorescence, higher = more signal.
For assay [19], the system named is Sonic hedgehog protein (Shh). The experiment in a line: small-molecule binders of Shh protein, primary screen, biochemical, small-molecule microarray, 635/667 nm fluorescence (AID 1151).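 Also: Shh protein binding to compounds spotted on small-molecule microarray slides; score combines spot fluorescence intensity with signal-to-noise across triplicate slides.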 Particulars: small-molecule microarray binding, 635 nm fluorescence; higher = more signal.

Calls of active or inactive are those of the source. Unless noted, no rule for the calls is given here.

Sequence of Streptavidin (Streptomyces avidinii) (P22629 whole entry, looked up): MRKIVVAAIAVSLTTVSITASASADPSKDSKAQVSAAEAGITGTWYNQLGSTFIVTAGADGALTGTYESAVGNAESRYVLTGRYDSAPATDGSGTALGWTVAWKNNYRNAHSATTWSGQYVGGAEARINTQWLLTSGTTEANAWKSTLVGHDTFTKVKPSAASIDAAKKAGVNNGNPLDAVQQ
Sequence of Focal adhesion kinase 1 (Homo sapiens) (Q05397 whole entry, looked up): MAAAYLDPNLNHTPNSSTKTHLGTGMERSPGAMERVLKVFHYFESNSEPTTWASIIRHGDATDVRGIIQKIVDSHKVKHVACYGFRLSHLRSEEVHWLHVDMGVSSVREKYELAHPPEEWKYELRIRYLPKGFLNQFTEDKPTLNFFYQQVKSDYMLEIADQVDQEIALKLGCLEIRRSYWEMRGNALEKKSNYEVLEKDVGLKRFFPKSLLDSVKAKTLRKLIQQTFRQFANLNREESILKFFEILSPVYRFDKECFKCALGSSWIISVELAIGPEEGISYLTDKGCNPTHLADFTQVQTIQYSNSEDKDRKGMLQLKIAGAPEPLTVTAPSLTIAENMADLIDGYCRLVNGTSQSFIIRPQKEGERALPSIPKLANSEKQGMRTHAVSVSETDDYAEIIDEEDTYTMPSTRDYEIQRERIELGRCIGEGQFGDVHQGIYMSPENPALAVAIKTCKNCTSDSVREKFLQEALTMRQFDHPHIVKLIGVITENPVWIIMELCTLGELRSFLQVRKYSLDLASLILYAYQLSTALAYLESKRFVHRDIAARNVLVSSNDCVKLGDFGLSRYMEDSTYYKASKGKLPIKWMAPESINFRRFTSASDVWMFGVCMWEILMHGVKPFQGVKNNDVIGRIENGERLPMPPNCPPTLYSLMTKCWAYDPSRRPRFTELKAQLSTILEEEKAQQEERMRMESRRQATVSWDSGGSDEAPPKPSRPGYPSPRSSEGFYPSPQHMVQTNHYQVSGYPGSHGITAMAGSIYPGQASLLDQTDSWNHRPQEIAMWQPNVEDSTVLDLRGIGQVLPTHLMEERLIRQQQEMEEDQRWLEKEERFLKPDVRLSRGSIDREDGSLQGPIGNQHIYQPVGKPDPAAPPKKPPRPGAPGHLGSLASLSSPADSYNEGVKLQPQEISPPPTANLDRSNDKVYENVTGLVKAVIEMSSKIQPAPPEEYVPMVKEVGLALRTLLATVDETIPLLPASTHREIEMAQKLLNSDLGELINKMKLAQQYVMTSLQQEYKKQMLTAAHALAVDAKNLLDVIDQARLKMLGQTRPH
Sequence of Follistatin (Homo sapiens) (P19883 whole entry, looked up): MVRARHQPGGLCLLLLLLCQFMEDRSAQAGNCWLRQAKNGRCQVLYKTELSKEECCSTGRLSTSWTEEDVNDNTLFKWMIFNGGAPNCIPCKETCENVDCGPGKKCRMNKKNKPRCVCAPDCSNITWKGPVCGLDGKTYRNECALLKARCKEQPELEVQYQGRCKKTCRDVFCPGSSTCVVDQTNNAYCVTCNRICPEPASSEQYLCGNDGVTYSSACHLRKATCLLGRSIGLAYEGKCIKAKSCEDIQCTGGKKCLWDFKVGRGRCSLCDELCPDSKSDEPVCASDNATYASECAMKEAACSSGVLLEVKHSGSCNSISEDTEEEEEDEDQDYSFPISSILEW

On to `COc1ccc(C(=O)Nc2ccc(CN3C(=O)[C@]4(O[C@H](CCn5cc([C@H](O)c6ccccc6)nn5)[C@@H]([Si](C)(C)c5ccc(OC)cc5)[C@@H]4C)c4ccccc43)cc2)cc1`, for which the composite z-score in [1] was -0.271; in assay [2], -0.303; in assay [3] it was -0.288; in [4] it was 0.107; in assay [5] it was 0.971; in assay [6], -0.224. Moreover, the composite z-score was 0.444 in the assay on Lefty1; 0.849 in assay [8]; -0.0249 in [10]; -0.19 in [15]; -0.0044 in [16]; 0.33 with Torsin-1A (Homo sapiens) [17]. For the same compound, the composite z-score with Torsin-1A (Homo sapiens) [18] is 0.223; in assay [19] it was 0.666. Besides, the z-score in assay [7] was 0.496; in assay [9], -0.363 (inactive); in assay [11], -6.51 (inactive); in [12], -0.675 (inactive); in assay [13] it was -0.375 (inactive); in assay [14], -1.22 (inactive).
Turning to `CCOC(=O)C1=CCC(c2cccc(Cl)c2)O1` (stereo not given), the composite z-score in assay [1] was 0.433; in assay [2] it was 0.54; in assay [3], -0.192; in assay [4] it was 0.2; in assay [5], -0.0085; in assay [6], -0.505. For the same compound, the composite z-score in the assay on Lefty1 was -0.0196; in [8], 0.225; in assay [10], -0.0719; in assay [15] it was -0.164; in [16] it was 0.0541; with Torsin-1A (Homo sapiens) [17] it was 0.368. Further, the composite z-score was 0.263 with Torsin-1A (Homo sapiens) [18] and -0.549 in [19]. In addition, the z-score is -1.14 in [7]; 1.7 (inactive) in assay [9]; -4.6 (inactive) in assay [11]; -1.23 (inactive) in assay [12]; -0.471 (inactive) in [13]; 0.0691 (inactive) in [14].
As to `COc1ccccc1CN1C(=O)c2ccccc2[C@](Cc2ccccc2I)(C(=O)NCCN2CCOCC2)[C@@H]1c1ccc(CO)cc1`, the composite z-score in assay [1] was determined as 0.74; in [2], 1.18; in [3] it was 0.467; in assay [4], 0.913; in [5], 1.41; in [6], 1.39. For the same compound, the composite z-score in the assay with Lefty1 is 0.988; in [8] it was 0.718; in [10], 0.375; in [15], 0.593; in [16], -0.101; with Torsin-1A (Homo sapiens) [17], 0.301. Also, the composite z-score with Torsin-1A (Homo sapiens) [18] was determined as 0.504; in [19], 1.48. Also, the z-score in assay [7] was 2.51; in assay [9] it was -1.06 (inactive); in [11], -4.52 (inactive); in assay [12], 0.506 (inactive); in assay [13] it was 0.648 (inactive); in [14], -0.746 (inactive).
In the case of `COC(=O)C(CC#Cc1ccc2c(c1)[C@]1(C(=O)N2)[C@H](c2ccc(O)cc2)N2[C@H](c3ccccc3)[C@H](c3ccccc3)OC(=O)[C@H]2[C@@H]1C(=O)O)C(=O)OC`, the composite z-score is 0.124 in assay [1]; 0.56 in [2]; 0.318 in assay [3]; 0.298 in [4]; 0.879 in assay [5]; -0.12 in assay [6]. Also, the composite z-score was 0.369 in the assay with Lefty1; -0.22 in [8]; -0.198 in [10]; -0.0974 in assay [15]; -0.212 in [16]; -0.295 with Torsin-1A (Homo sapiens) [17]. The composite z-score in the assay with Torsin-1A (Homo sapiens) [18] came out at 0.168; in assay [19] it was 0.262. In addition, the z-score in assay [7] was -0.233; in assay [9], -0.462 (inactive); in [11], -0.627 (inactive); in assay [12], -0.191 (inactive); in assay [13] it was 0.389 (inactive); in assay [14], 0.416 (inactive).
Regarding `O=C1O[C@H](c2ccccc2)[C@H](c2ccccc2)N2[C@H]1[C@@H](C(=O)N1CCN(c3ncccn3)CC1)[C@]1(C(=O)Nc3ccc(C#CCCO)cc31)[C@H]2c1ccccc1OCCO`, the composite z-score in [1] is 1.55; in assay [2], 1.2; in [3], 0.358; in [4], 0.869; in assay [5], 0.618; in assay [6], 1.29. Besides, the composite z-score was determined as 0.151 with Lefty1; 1.02 in assay [8]; 0.163 in assay [10]; 0.376 in assay [15]; 0.0714 in assay [16]; 0.506 with Torsin-1A (Homo sapiens) [17]. The values for the composite z-score (with Torsin-1A (Homo sapiens) [18]; in [19]) were 0.686 and 0.371, respectively. Moreover, the z-score in [7] is 0.91; in [9], -0.682 (inactive); in assay [11] it was -1.55 (inactive); in assay [12], 0.525 (inactive); in assay [13], 0.765 (inactive); in assay [14], -0.484 (inactive).
